The results in this text go back to PubChem BioAssay.

Assay [1] can be described thus: antimalarial activity against Dd2 strain (AID 2302;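 active = growth inhibition above 50% at the single 2 µM test dose, taken to imply half-maximal potency below 2 µM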;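 also: 0% = DMSO untreated growth and 100% = chloroquine plus artemisinin killed control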). The settings on record: P. falciparum Dd2 in RBCs, LDH growth readout, 72 h; at 2 µM; hits give high values.
Assay [2] can be described thus: HepG2 cytotoxicity, primary screen, cytotoxicity control for P. falciparum antimalarial project, cell-based, ATP luminescence (AID 2303;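 active = inhibition above 50%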;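 also: 0% = DMSO wells and 100% = digitonin-killed cells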). To be noted: HepG2 viability, 24-48 h, at 10 µM, hits give high values.
Assay [3] deals with L-lactate dehydrogenase (Plasmodium falciparum (isolate CDC / Honduras)) (UniProt Q27743). As to the kind of experiment: PfLDH activity inhibition – cell lysate, 3D7 strain, counter-screen for P. falciparum growth inhibition project (AID 2304).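 Also: 0% = vehicle and 100% = reference inhibitor.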 The settings on record: P. falciparum 3D7 crude extract, LDH APAD/NBT absorbance; at 2 µM; hits give high values. (The purpose of a counterscreen is to sort out artefacts and off-target activity.)
Chain of L-lactate dehydrogenase (Plasmodium falciparum (isolate CDC / Honduras)) (Q27743 whole entry, looked up): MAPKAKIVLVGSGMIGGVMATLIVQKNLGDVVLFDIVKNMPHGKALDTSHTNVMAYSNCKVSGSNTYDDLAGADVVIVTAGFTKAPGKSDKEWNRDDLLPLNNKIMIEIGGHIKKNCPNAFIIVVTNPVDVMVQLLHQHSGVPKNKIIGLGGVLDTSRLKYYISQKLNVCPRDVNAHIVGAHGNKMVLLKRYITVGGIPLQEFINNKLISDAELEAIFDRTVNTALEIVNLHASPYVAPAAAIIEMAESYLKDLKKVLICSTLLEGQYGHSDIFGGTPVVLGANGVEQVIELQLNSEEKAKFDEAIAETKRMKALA

Assay [4] can be described thus: inhibition of 3D7 malaria parasite growth – strain 3D7 (AID 2306).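 Also: 0% = DMSO wells and 100% = chloroquine plus artemisinin control wells.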 The settings on record: P. falciparum 3D7 erythrocytic growth, LDH absorbance, 72 h; at 2 µM; hits give high values.
Assay [5] has as its target Calcium-dependent protein kinase 1 (Plasmodium falciparum (isolate 3D7)) (UniProt P62344). As to the kind of experiment: PfCDPK1 kinase inhibitors, biochemical, TCAMS library (AID 1159585; cut-off not given, nearly all actives have IC50 up to about 0.98 µM;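 also: inhibitors leave more ATP so luminescence rises with inhibition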). To be noted: recombinant PfCDPK1, Kinase-Glo ATP depletion luminescence.
Assay [6] has as its target Plasmodium falciparum protein kinase 6 (PK6, PF3D7_1337100) (UniProt Q8IDW1). Kind of assay: PfPK6 kinase inhibitors, biochemical, TCAMS library (AID 1159586). To be noted: recombinant PfPK6, Kinase-Glo ATP depletion luminescence.
In assay [7] the target is Protein kinase 7 (PK7), Plasmodium falciparum 3D7 (PF3D7_0213400) (UniProt Q7YTF7). As to the kind of experiment: inhibition of Plasmodium PK7 catalytic activity – biochemical, TCAMS antimalarial set, Kinase-Glo luminescence (AID 1159587). The settings on record: recombinant PfPK7, Kinase-Glo ATP depletion luminescence.
Chain of Protein kinase 7 (PK7), Plasmodium falciparum 3D7 (PF3D7_0213400) (Q7YTF7 1-343): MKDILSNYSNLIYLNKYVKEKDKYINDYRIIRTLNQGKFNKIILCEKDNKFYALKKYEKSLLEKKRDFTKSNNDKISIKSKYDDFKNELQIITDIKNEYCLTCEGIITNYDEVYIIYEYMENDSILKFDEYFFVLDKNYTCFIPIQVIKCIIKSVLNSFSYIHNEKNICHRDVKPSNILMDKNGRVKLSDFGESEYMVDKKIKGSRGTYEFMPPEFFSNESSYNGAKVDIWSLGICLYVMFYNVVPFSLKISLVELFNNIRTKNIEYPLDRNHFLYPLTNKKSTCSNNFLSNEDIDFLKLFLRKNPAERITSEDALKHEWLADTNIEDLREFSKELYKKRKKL
Assay [8] deals with Calcium-dependent protein kinase 4 (Plasmodium falciparum (isolate 3D7)) (UniProt Q8IBS5). Kind of assay: PfCDPK4 kinase inhibitors, biochemical, TCAMS library (AID 1159588; cut-off not given, nearly all actives have IC50 up to about 0.91 µM). The settings on record: recombinant PfCDPK4, Kinase-Glo ATP depletion luminescence.
Chain of Calcium-dependent protein kinase 4 (Plasmodium falciparum (isolate 3D7)) (Q8IBS5 whole entry, looked up): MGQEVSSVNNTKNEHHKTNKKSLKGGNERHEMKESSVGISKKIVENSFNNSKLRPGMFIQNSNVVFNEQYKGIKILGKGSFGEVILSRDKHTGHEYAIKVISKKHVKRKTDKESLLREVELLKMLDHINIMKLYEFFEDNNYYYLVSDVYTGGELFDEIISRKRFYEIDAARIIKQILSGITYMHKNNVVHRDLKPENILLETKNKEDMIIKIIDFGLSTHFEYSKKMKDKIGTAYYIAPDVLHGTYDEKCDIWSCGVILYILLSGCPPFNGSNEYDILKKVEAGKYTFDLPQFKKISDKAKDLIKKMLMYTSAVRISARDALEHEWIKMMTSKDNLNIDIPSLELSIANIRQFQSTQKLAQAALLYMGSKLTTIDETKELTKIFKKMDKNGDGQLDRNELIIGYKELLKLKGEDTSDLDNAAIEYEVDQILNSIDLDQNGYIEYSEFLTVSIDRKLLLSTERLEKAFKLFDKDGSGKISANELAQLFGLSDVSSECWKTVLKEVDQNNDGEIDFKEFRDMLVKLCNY

A number with no mark means an inactive call. For some of these results: Entries with a potency or affinity are not part of this list. The source made the active and inactive calls. Unless noted, no rule for the calls is given here.

Broadly, the inhibition is the change of the read-out against control, counted positive when it falls.

Chain of Plasmodium falciparum protein kinase 6 (PK6, PF3D7_1337100) (Q8IDW1 1-305): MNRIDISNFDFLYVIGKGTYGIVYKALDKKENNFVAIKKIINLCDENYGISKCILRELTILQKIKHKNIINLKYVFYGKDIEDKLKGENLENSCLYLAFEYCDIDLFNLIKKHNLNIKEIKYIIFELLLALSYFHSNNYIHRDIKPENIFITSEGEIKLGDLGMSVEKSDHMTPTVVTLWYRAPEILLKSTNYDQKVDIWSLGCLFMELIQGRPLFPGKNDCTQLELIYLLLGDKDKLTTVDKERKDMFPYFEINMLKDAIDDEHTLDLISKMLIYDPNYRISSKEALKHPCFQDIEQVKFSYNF
Chain of Calcium-dependent protein kinase 1 (Plasmodium falciparum (isolate 3D7)) (P62344 whole entry, looked up): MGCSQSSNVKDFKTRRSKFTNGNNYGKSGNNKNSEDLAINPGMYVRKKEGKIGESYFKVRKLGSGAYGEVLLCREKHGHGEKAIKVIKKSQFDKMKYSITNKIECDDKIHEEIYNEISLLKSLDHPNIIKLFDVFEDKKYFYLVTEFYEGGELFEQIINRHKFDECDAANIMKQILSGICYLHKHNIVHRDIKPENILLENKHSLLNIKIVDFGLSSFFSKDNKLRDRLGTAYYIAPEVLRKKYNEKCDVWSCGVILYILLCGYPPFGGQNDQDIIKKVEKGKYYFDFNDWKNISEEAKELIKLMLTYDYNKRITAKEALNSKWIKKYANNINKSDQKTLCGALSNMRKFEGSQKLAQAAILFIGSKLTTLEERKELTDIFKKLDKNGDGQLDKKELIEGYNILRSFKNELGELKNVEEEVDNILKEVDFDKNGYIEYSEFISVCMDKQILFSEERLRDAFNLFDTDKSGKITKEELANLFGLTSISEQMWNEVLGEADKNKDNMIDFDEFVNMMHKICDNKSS

In the case of `COc1cc(Nc2nccn3c(-c4ccsc4)cnc23)cc(OC)c1OC`, the growth inhibition is 78% (active) in assay [1] and 93% (active) in assay [4]. Further, the inhibition in assay [2] is 26%; in assay [3], 3%. Also, the result in assay [5], in assay [6], in assay [7] and in assay [8] was inactive.
Take `Cc1noc(C)c1-c1ccc2c(Nc3ccccc3N3CCOCC3)c(C(=O)NCc3ccccc3)cnc2c1`: the growth inhibition was 6% in assay [1] and 91% (active) in assay [4]. Also, the inhibition in assay [2] was 23%; in assay [3] it was -2%. Further, the result in assay [5], in assay [6], in assay [7] and in assay [8] was inactive.
As to `C[C@H](NC(=O)[C@H](CCCCNC(=O)OC(C)(C)C)NC(=O)OC(C)(C)c1ccc(-c2ccccc2)cc1)C(=O)OCc1ccccc1`, the figures for the growth inhibition in assay [1] and in assay [4] were 1% and 97% (active), respectively. Also, the values for the inhibition in assay [2] and in assay [3] were 4% and -7%, respectively. For the same compound, the outcome in assay [5], in assay [6], in assay [7] and in assay [8] was inactive.
Turning to `c1cnc2ccc(NCc3ccc(-c4ccc(CNC5CCCC5)cc4)cc3)cc2c1`, the figures for the growth inhibition in assay [1] and in assay [4] were 21% and 97% (active), respectively. In addition, the inhibition in assay [2] is 27%; in assay [3] it was -2%. Also, the outcome in assay [5], in assay [6], in assay [7] and in assay [8] was inactive.
Turning to `CC(C)C[C@@H](/C=N/N1CC(=O)NC1=O)NC(=O)[C@H](CC(C)C)NC(=O)c1ccc(OCCN2CCOCC2)cc1`, the growth inhibition was 79% (active) in assay [1] and 94% (active) in assay [4]. The figures for the inhibition in assay [2] and in assay [3] were 11% and 1%, respectively. Further, the result in assay [5], in assay [6], in assay [7] and in assay [8] was inactive.
With `COc1ccc2ncc(F)c(NC(=O)C3CCC(NCc4cc5cc(F)cc(F)c5[nH]4)CC3)c2n1` (stereo not given), the figures for the growth inhibition in assay [1] and in assay [4] were 15% and 95% (active), respectively. Further, the results for the inhibition in assay [2] and in assay [3] were 18% and 2%, respectively. Besides, the outcome in assay [5], in assay [6], in assay [7] and in assay [8] was inactive.
Take `COCCC[C@H]1C(=O)O[C@H]2CCC[C@@H]21`: the figures for the growth inhibition in assay [1] and in assay [4] were 85% (active) and 93% (active), respectively. Further, the values for the inhibition in assay [2] and in assay [3] were -9% and -4%, respectively. Also, the result in assay [5], in assay [6], in assay [7] and in assay [8] was inactive.
`CCOc1cc(C)ccc1C1CCN(CCCCNC(=O)c2ccc(-c3ccc(Cl)cn3)cc2)CC1`: the growth inhibition in assay [1] is 8%; in assay [4], 94% (active). Further, the inhibition in assay [2] was 19%; in assay [3], -6%. The outcome in assay [5], in assay [6], in assay [7] and in assay [8] was inactive.
In the case of `CCOc1ccc2nc(C)cc(NN=Cc3ccccc3F)c2c1`, the growth inhibition in assay [1] was 99% (active); in assay [4], 101% (active). Also, the inhibition in assay [2] was 0%; in assay [3], -3%. Also, the outcome in assay [5], in assay [6], in assay [7] and in assay [8] was inactive.
On to `Clc1cc(Br)ccc1-c1ccc(CNCC2CCNCC2)o1`, for which the growth inhibition in assay [1] is 39%; in assay [4], 96% (active). For the same compound, the inhibition in assay [2] is 100% (active); in assay [3], 1%. Moreover, the outcome in assay [5], in assay [6], in assay [7] and in assay [8] was inactive.
Regarding `COCCOc1ccc(Nc2nccc(-c3c(-c4cccc(NC(=O)c5c(F)cccc5F)c4)nn4ccccc34)n2)cc1F`, the growth inhibition in assay [1] is 60% (active); in assay [4], 90% (active). The inhibition in assay [2] was 62% (active); in assay [3], 1%. Also, the outcome in assay [5], in assay [6], in assay [7] and in assay [8] was inactive.
As to `O=C(/C=C/c1ccc(Cl)c(Cl)c1)NCCCCCN1CCN(C(=O)Nc2ccc(C(F)(F)F)cc2)CC1`, the growth inhibition in assay [1] is -1%; in assay [4], 99% (active). In addition, the inhibition in assay [2] was 26%; in assay [3] it was -5%. In addition, the outcome in assay [5], in assay [6], in assay [7] and in assay [8] was inactive.
As for `COc1ccc(-c2cccc(NC(=O)c3cccc(F)c3)c2)cc1CN1CCCN(C)CC1`, the values for the growth inhibition in assay [1] and in assay [4] were 78% (active) and 101% (active), respectively. Further, the inhibition is 42% in assay [2] and 0% in assay [3]. For the same compound, the outcome in assay [5], in assay [6], in assay [7] and in assay [8] was inactive.
Turning to `COCCOc1cccc(CN2CCC(c3cc4nc(C)cc(C(F)(F)F)n4n3)C2)c1` (stereo not given), the growth inhibition was 74% (active) in assay [1] and 85% (active) in assay [4]. Moreover, the inhibition in assay [2] was 25%; in assay [3], 2%. Besides, the outcome in assay [5], in assay [6], in assay [7] and in assay [8] was inactive.
As to `CCOc1cc(C(=O)NCCN(C(C)C)C(C)C)ccc1-c1nc2ccc(Cl)cc2[nH]1`, the results for the growth inhibition in assay [1] and in assay [4] were 90% (active) and 101% (active), respectively. Besides, the inhibition is 4% in assay [2] and 2% in assay [3]. Besides, the result in assay [5], in assay [6], in assay [7] and in assay [8] was inactive.
With `COc1ccc(C2CC(=O)C3=C(C2)NC(C)=C(C(=O)OC(C)C)C3c2c(F)cccc2Cl)cc1OC` (stereo not given), the figures for the growth inhibition in assay [1] and in assay [4] were 81% (active) and 93% (active), respectively. Moreover, the inhibition was 0% in assay [2] and -1% in assay [3]. The result in assay [5], in assay [6], in assay [7] and in assay [8] was inactive.
As to `O=C(Nc1ccc(Cl)cc1)c1cccc(S(=O)(=O)NC2CCN(CC3CCCCC3)CC2)c1`, the growth inhibition in assay [1] is 11%; in assay [4], 92% (active). Further, the inhibition was 67% (active) in assay [2] and 0% in assay [3]. Further, the outcome in assay [5], in assay [6], in assay [7] and in assay [8] was inactive.
On to `CN1CCN(c2cc3c(Nc4ccc5c(cnn5Cc5ccccc5)c4)ncnc3cn2)CC1`, for which the results for the growth inhibition in assay [1] and in assay [4] were 35% and 88% (active), respectively. The inhibition in assay [2] is 9%; in assay [3], 5%. Besides, the outcome in assay [5], in assay [6], in assay [7] and in assay [8] was inactive.
Take `N#CN1CC[C@@H](NS(=O)(=O)Cc2ccc(Cl)c(Cl)c2)C1`: the growth inhibition in assay [1] and in assay [4] was 94% (active) throughout. The inhibition in assay [2] was 13%; in assay [3], -3%. The result in assay [5], in assay [6], in assay [7] and in assay [8] was inactive.
As for `CC(=O)Nc1nc(C(=O)Nc2ccc(-c3cccc(-c4nc5c(C)cccc5[nH]4)c3)cc2)cs1`, the values for the growth inhibition in assay [1] and in assay [4] were 73% (active) and 101% (active), respectively. Besides, the values for the inhibition in assay [2] and in assay [3] were 100% (active) and -4%, respectively. Also, the outcome in assay [5], in assay [6], in assay [7] and in assay [8] was inactive.
